According to PubChem BioAssay (NCI):
This is part of a sample that, as a whole, favours compounds with a hit. Of some 83,000 tested, about 20% had one in any assay.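 For each line, cells grew in 96-well plates with the test compound present at a single concentration for 48 hours.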 Values without a mark were called inactive. Calls of active or inactive are those of the source. Rule for the calls: active = growth percent below 10; inactive = the rest.

Test system: HCT-116 colon
Test: NCI-60 one-dose screen, 48 h (100 = growth as untreated, 0 = no growth, -100 = all killed)
Conditions: 10 µM unless noted

SMILES | growth
COCCOc1cc2ncnc(N3CCN(c4ncc(S(=O)(=O)N5CCCCC5)cn4)CC3)c2cc1OCCOC | 100%
COC(=O)[C@]1(C)CCC[C@]2(C)[C@H]3C[C@H]4C(C(C)C)=C[C@]3(CC[C@H]21)[C@@H]1C(=O)CC[C@H](OCCC#N)[C@@H]14 | 77.6%
O=C(O)CCN1C(=O)/C(=C/C(Cl)=C/c2ccccc2)SC1=S | -19% (active)
O=C(/C=C/c1cccc(Cl)c1)c1ccc(Nc2nc(Nc3ccc(F)cc3)nc(Nc3ccc(Cl)cc3)n2)cc1 | 82.3%
CC(C)(Sc1cc(C(C)(C)C)c(O)c(C(C)(C)C)c1)Sc1cc(C(C)(C)C)c(OC(=O)CCCC(=O)O)c(C(C)(C)C)c1 | 26.5%
Fc1cc2c(cc1Cl)N(c1ncnc3ccc(-c4ccc5n[nH]nc5c4)cc13)CC2 | 96.7%
CCSC(SCC)c1ccc(Cl)cc1 | 108%
O=C(Nc1nc2ccc(C(=O)N3CCN(/C=C/c4ccccc4)CC3)cc2s1)c1ccc(NCCc2ccccc2)c([N+](=O)[O-])c1 | 11.2%
O=S(=O)(Nc1cc(F)cc(Cl)c1)c1ccc(-c2cnc(C3CC3)o2)cc1 | 28.1%
COC(=O)c1c(C)nc(C)c2c1C(=O)C(Br)=C(NCc1ccccc1)C2=O | 1.86% (active)
COc1cc2c(c(OC)c1OC)CCC(c1cccc(C(=O)Nc3ccc(C#N)cc3)c1)O2 (stereo unspecified) | 48.8%
O=C1c2ccccc2-c2c1c1c(=O)[nH]c3ccccc3c1n2Cc1ccccc1 | 41%
O=C1c2c(c3c4ccccc4[nH]c3c3ccc4ccccc4c23)C(=O)N1CCN1CCNCC1 | -81.3% (active)
CC(C)=CCCC(C)c1ccc(C)c2c1OCN(CCCCCO)C2 (stereo unspecified) | 68.6%
COc1ccc(/C=N/NC(=O)c2ccc(-n3cc(-c4ccccc4)nn3)cc2)cc1OC | 92.7%
CCN(CC)S(=O)(=O)c1ccc(S(=O)(=O)N2CCC[C@@H](C(=O)N3CCN(c4nc(C(C)C)no4)CC3)C2)cc1 | 51.8%
Cc1cc(N2CCN(CC(=O)Nc3ccc4c(ccn4C)c3)CC2)nc(N2CCCCCC2)n1 | 85.6%
COc1ccc(Nc2ncc(Br)c(NCCCNC(=O)c3cccs3)n2)cc1 | 26.2%

SMILES | growth
NC(=O)C(=O)c1ccccc1NC=O | 93.1%
N#Cc1ccc2c(c1)C(=O)c1c-2n(CCCN)c(=O)c2cc([N+](=O)[O-])ccc12 | -100% (active)
c1ccc(Cn2cc3c(c2)-c2oncc2CC3)cc1 | 9.28% (active)
O=C(CSC(=S)n1cnnc1)NC(=O)c1ccccc1 | 112%
O=C1/C(=C\c2ccc3nccnc3c2)SC(=S)N1CCc1ccc(O)cc1 | 94.8%
COc1c(B(O)O)cccc1-c1nc2c(F)cc3[nH]ncc3c2c2c1CCCC2 | 2.84% (active)
COc1c(B(O)O)cccc1-c1cc(C)c2c(ccc3[nH]ncc32)n1 | 41.7%
CSc1nnc(-c2cc3c([nH]c4ccccc43)c(-c3cccc(O)c3)n2)n1-c1ccccc1 | 18.3%
C=C1C(=O)O[C@H]2[C@H]1CC/C(Cn1cc(-c3ccccc3)nn1)=C\CC[C@@]1(C)O[C@@H]21 | -67.1% (active)
C=C(CBr)[C@@H]1CC[C@]2(C(=O)O)CC[C@]3(C)[C@H](CC[C@@H]4[C@@]5(C)CCC(=O)C(C)(C)[C@@H]5CC[C@]43C)[C@@H]12 | 72.6%
CCNCCNc1cc(C2CCCCC2)c(C#N)c2nc3ccccc3n12 | -4.22% (active)
COc1cc2c(c(OC)c1OC)CCC(c1cccc(C(=O)Nc3cccc(Cl)c3)c1)O2 (stereo unspecified) | 74.2%
CCCCCCCC[C@@H]1N[C@@H](C(=O)OC)Cc2c1[nH]c1ccccc21 | 95.7%
CC(=O)Oc1ccc(/C(=C(\C)c2ccc(Cl)cc2)c2ccc(OCCN3CCCCC3)cc2)cc1 | 32.4%
COc1ccc2cc1Oc1ccc(cc1)C[C@H]1c3c(cc4c(c3Oc3cc5c(cc3OC)CCN(C)[C@@H]5C2)OCO4)CCN1C | 19.2%
CC(=O)c1c(C)nc2ccccc2c1/C=C/c1ccc(F)cc1 | 74.6%
CN(/C(N)=N/N=C/c1c2ccccc2cc2ccccc12)C1CCCCC1 | 15.9%
CCOC(=O)n1ccn(C)c1=S | 94.4%
